Screening data deposited in PubChem by several laboratories.
OPRM1-OPRD1 ag = OPRM1-OPRD1 heterodimerization agonism; P35372+P41143; cells, luminescence; activation, % at 9.3 µM; actives 0.3% (n = 340,000); AID 504326; in the data active = activation above about 18%
MOR-DOR inv ag = mu-delta opioid heterodimer inverse agonism; cell-based MOR-DOR heterodimer luminescence; inhibition, % at 9.3 µM; actives 0.21% (n = 340,000); in the data active = inhibition above about 22%, passing the limit was not always enough
HTR5A inv ctr = HTR5A inverse agonism, opioid heterodimer counter-screen; P47898; HTR5A cell line, luminescence; inhibition, % at 9.3 µM; actives 0.083% (n = 340,000); AID 504634; in the data active = inhibition mostly above about 23%, no sharp cut-off; inactive = mostly below about 18%
Target sequence (P47898 whole entry, looked up): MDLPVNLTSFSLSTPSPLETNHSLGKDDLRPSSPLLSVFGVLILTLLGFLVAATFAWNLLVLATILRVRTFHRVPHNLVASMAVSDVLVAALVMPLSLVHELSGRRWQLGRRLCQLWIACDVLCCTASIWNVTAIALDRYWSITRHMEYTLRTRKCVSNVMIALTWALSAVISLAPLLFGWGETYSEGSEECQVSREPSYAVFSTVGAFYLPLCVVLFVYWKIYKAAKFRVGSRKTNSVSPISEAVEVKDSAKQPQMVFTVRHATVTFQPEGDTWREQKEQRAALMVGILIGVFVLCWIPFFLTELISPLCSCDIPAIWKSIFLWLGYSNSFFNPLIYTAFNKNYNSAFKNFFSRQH
HTR5A ag ctr = counter-screen for OPRM1-OPRD1 agonists: human HTR5A agonism. P47898. HTR5A agonist assay, luminescence, cell-based. activation, % at 9.3 µM. actives 0.61% (n = 340,000). AID 504692; in the data active = activation mostly above about 9.5%, no sharp cut-off; inactive = mostly below about 7.6%
PvdQ acylase = P. aeruginosa PvdQ acylase inhibition. purified PvdQ acylase, fluorescence plate reader. inhibition, % at 10 µM. actives 0.063% (n = 340,000). AID 488965; in the data active = inhibition above about 30%, passing the limit was not always enough
CR mimetic SO = lowers age-related superoxide in aged yeast cells | S. cerevisiae aged cells, superoxide DHE fluorescence; active compounds read low | superoxide response (% of plate mean), % at 10 µM | actives 0.18% (n = 330,000);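 active = superoxide response under a set limit, about three screen SD below normal, cut at about 65% in these data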;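 note: yeast aged for seven days with compound at 30 °C before DHE staining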
Numbers stand for hits; i = inactive; nt = no result shown. The list is not random: actives were taken first. Their share in the collection is about 1.3%.

SMILES	OPRM1-OPRD1 ag	MOR-DOR inv ag	HTR5A inv ctr	HTR5A ag ctr	PvdQ acylase	CR mimetic SO
Cc1ccc2c(c1)C1C3CCC(C3)C1S(=O)N2 (stereo unspecified)	i	i	i	i	57	i
CN1CCC(N(C)C(=O)c2ccc(Cl)c(S(=O)(=O)Nc3cc(Cl)ccc3Cl)c2)CC1	i	i	i	i	i	i
CC1CCCCN1S(=O)(=O)c1ccc2[nH]c(=O)cc(C(=O)NCCCN3CCCCCC3)c2c1 (stereo unspecified)	i	i	i	i	i	i
COC(=O)c1cc(C)nc2c1C(=O)C(=O)C=C2N1CCOCC1	25.7	i	i	i	i	i
O=C1/C(=C/c2cccc([N+](=O)[O-])c2)Oc2cc(O)ccc21	i	i	i	i	41.0	i
O=C(NCCN1CCOCC1)C(=O)c1c[nH]c2ccccc12	i	i	i	i	i	i
O=c1oc(-c2ccc(F)cc2)nc2ccsc12	i	i	i	i	70.2	i
COc1ccc(-c2nn(Cc3ccccc3)cc2C(=O)N2CCN(c3ncccn3)CC2)cc1OC	i	i	i	12	i	i
O=c1[nH]c2ccc([N+](=O)[O-])cc2[nH]1	i	i	i	i	i	nt
COc1ccc2c(C#CCCO)c(-c3ccc(S(C)(=O)=O)cc3)sc2c1	i	i	i	13	i	i
O=C(Cc1ccccc1F)Nc1ccc2c(c1)CCC2	i	i	i	9.6	i	i
COC(=O)CNC(=O)Cn1c(=O)n(Cc2ccc(F)cc2)c(=O)c2sccc21	i	i	i	11.3	i	i
CC1=C(C)/C(=N\OS(=O)(=O)c2ccccc2)C=CC1=O	61.6	i	i	i	i	i
COc1cccc(-c2nc(CS(=O)(=O)CC(=O)Nc3cc(F)ccc3F)c(C)o2)c1	i	i	i	10.7	i	i
COc1ccc(N2CC(NC(=O)c3ccc4ccccc4c3)CC2=O)cc1OC (stereo unspecified)	i	i	i	i	i	i
C(=C1c2ccccc2-c2ccccc21)c1ccncc1	i	i	i	8.9	i	nt
CCOc1ccc(Cn2nnc(C(=O)Nc3cc(C)cc(C)c3)c2N)cc1	i	i	i	11.8	i	i
Cc1ccc(-c2nc(CN(C)Cc3cccc4cnccc34)c(C)o2)s1	i	i	i	i	51	i
C#CCOCCOCCOCCNc1nc(N2CCN(C(=O)Cn3cc(CCCN=C(N)N)nn3)CC2)nc(N2CCN(C(=O)[C@H](CCCCN)n3cc(CCCC)nn3)CC2)n1	i	i	i	i	i	i
O=C1C(Nc2ccccc2)=CC(c2ccc(O)cc2)N1c1ccccc1 (stereo unspecified)	i	i	i	13	i	i
Cc1ccc(NC(=S)NCc2ccc3c(c2)OCO3)cc1C	i	i	i	i	i	i
Nc1cc(S(=O)(=O)C(F)(F)F)ccc1C(=O)O	i	i	i	12	i	i
COc1ccc(C(=O)OCC(O)COC(=O)c2ccc(OC)cc2)cc1	nt	nt	nt	nt	nt	i
Cc1ccc(NC(=O)[C@H](C)NC(=O)C2CCN(C(=O)[C@@H](NC(=O)OC(C)(C)C)C(C)C)CC2)cc1	i	i	i	i	i	i
CC(C)CN1C(=O)c2ccc(C(=O)NCc3ccccn3)cc2C1=O	i	i	i	9.6	i	i
SMILES	OPRM1-OPRD1 ag	MOR-DOR inv ag	HTR5A inv ctr	HTR5A ag ctr	PvdQ acylase	CR mimetic SO
CN(C)C(=O)N1CCC(C(=O)N2CCCC(C(=O)c3ccc(C(C)(C)C)cc3)C2)CC1 (stereo unspecified)	i	i	i	i	i	63
CCn1c(C)nc2cc(C(=O)NN=C(C)c3ccc(C#N)cc3)ccc21	i	i	i	13	i	i
COc1ccc(S(=O)(=O)N(Cc2ccccc2)Cc2nc3ccccc3c(=O)[nH]2)cc1	i	i	i	i	i	i
CCCNC(=O)CS(=O)(=O)Cc1nc(-c2cccc(OC)c2)oc1C	i	i	i	13.0	i	i
CSc1ccc(/C=C2\C(=N)N3N=C(CC(=O)N4CCOCC4)SC3=NC2=O)cc1	i	i	i	11.9	i	i
Nc1nc(Cl)cc(N2CCC(c3cc(-c4ccc(Cl)cc4)n[nH]3)CC2)n1	i	i	i	14.0	i	i
CN1C2CCC1CC(N(CCc1ccccc1)C(=O)c1ccc(Cl)cc1)C2 (stereo unspecified)	i	i	i	i	i	i
CCOC(=O)CCCNC(=O)CN1CCC(c2nc3ccccc3s2)CC1	i	i	i	i	i	i
Cc1ccc(NC(=O)c2nc(S(=O)(=O)Cc3ccccc3C)ncc2Cl)cc1C	i	i	i	i	i	i
NC(CSC(c1ccccc1)(c1ccccc1)c1cccc2ccccc12)C(=O)O (stereo unspecified)	21.0	i	i	i	i	nt
CCCn1c(N)c(N(CCOC)C(=O)c2cc3ccccc3cc2OC)c(=O)[nH]c1=O	i	i	i	i	i	i
Cc1ccc(C(=O)OCC(=O)Nc2cc(C(C)(C)C)no2)c(C)c1	i	i	i	i	i	i
CCOC(=O)c1ccc(N2Cc3ccccc3C2)cc1O	i	i	i	i	63.5	i
Brc1ccsc1-c1csc(-c2ccncc2)n1	i	i	i	i	i	i
CCc1cc2c(Nc3ccc(O)cc3)nc(C)nc2s1	i	i	i	i	i	i
Cc1cc(=O)c2c(o1)C(=O)c1occc1C2=O	i	i	i	i	i	nt
CCOC(=O)C1=C(C)N(C)C(=S)NC1c1cccc(Cl)c1Cl (stereo unspecified)	i	i	i	10	i	i
CCCCn1c(=O)c(-c2ccccc2)c(O)c2ccccc21	i	i	i	i	i	i
O=C(COC(=O)c1cccnc1Cl)Nc1cccc(S(=O)(=O)N2CCOCC2)c1	i	i	i	11.8	i	i
O=[N+]([O-])c1ccc2[nH]ncc2c1	i	i	i	12.2	i	i
COC(=O)c1[nH]c2ccccc2c1NC(=O)c1c(F)cccc1F	i	i	i	i	i	i
Oc1cc(-n2cccn2)c(O)cc1-n1cccn1	i	i	i	i	i	i
CCN1CCN(Cc2nc3ccc([N+](=O)[O-])cc3c(=O)n2-c2ccc(OC)cc2OC)CC1	i	i	i	i	i	i
CCOC(=O)c1ccc(Nc2ncccc2[N+](=O)[O-])cc1	i	i	i	i	44.5	i
COc1ccc(OC)c(-c2cc(C3CCN(c4cc(Cl)nc(N)n4)CC3)[nH]n2)c1	i	i	i	10.4	i	i
O=C(O)CCC(=O)Nc1ccccc1C(=O)NCCc1ccccc1	i	i	i	11.5	i	i
O=C(CSC(=S)N1CCOCC1)c1cc2ccccc2oc1=O	i	i	i	10.0	i	i
COc1ccc(/C=N/NC(=O)c2ccc(CSc3nncn3C)cc2)cc1OC	i	i	i	i	i	i
CCCCNC(=S)NNC(=O)CCn1nc(C)c(Br)c1C	i	76.2	49.5	i	i	i
Cc1cc(C)cc(NC(=O)C2CCN(S(=O)(=O)c3c(C)n[nH]c3C)CC2)c1	i	i	i	i	i	i
